In PubChem BioAssay (Tox21):
Several values for one entry are separate records, joined by “and”; a condition that tells them apart may be missing. Equal entries are not always repeated. Inconclusive results are not listed. Activity calls are given as the source filed them. Calls come from the whole dose curve; as a rule, active = well fitted curve in the direction sought with a large enough effect in the repeat runs; inconclusive = weak or mixed curves; inactive = no such curve, though single readings can be large; an effect the other way counts as inactive or inconclusive.

Columns and labels:
[1] = A CellTox Green Cytotoxicity Assay to monitor cytotoxicity in HEK293 cells - 40 hour (AID 1224871); note: nearly all actives have a fitted effect of over 45% in size
Procedure, shortened: (§1)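 Tox21 screen in HEK293: membrane-impermeant cyanine dye fluoresces on binding dead-cell DNA; compound pinned 5 h post-seeding, plates held at 37 C, signal read repeatedly through 40 h.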

[2] = qHTS RealTime-Glo MT Cell Viability Assay in HEK293 cells - 16 hour (AID 1224872); note: top concentration of the series differs between compounds; nearly all actives have a fitted effect of over 50% in size
Procedure, shortened: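 Viability tracked continuously by luminescence as live cells reduce a prosubstrate for NanoLuc; HEK293 cells preincubated 5 h, compound-treated at 37 C, and read at 0, 8, 16, 24, 32 and 40 h.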

[3] = qHTS RealTime-Glo MT Cell Viability Assay in HepG2 cells - 8 hour (AID 1224873); note: nearly all actives have a fitted effect of over 55% in size
Procedure, shortened: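 Real-time viability: cells seeded at 600 per well together with NanoLuc and cell-permeant prosubstrate, compounds added after 5 h incubation. Luminescence tracked at 0, 8, 16, 24, 32 and 40 h of exposure.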

[4] = qHTS RealTime-Glo MT Cell Viability Assay in HEK293 cells - 40 hour (AID 1224874); settings: RealTime-Glo luminescence; max response: hits give low values; note: nearly all actives have a fitted effect of over 50% in size
Procedure, shortened: (§2)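 HEK293 + NanoLuc + prosubstrate, 600 cells/well; 5 h, 37 C/5% CO2; compound 23 nL in DMSO by pintool; 37 C; luminescence read at 0, 8, 16, 24, 32 and 40 h time points.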

[5] = A CellTox Green Cytotoxicity Assay to monitor cytotoxicity in HEK293 cells - 24 hour (AID 1224875); note: series mostly up to about 77 µM; nearly all actives have a fitted effect of over 45% in size
Procedure, shortened: as §1

[6] = A CellTox Green Cytotoxicity Assay to monitor cytotoxicity in HepG2 cells - 16 hour (AID 1224876); note: nearly all actives have a fitted effect of over 45% in size
Procedure, shortened: (§3)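 Measurements at 0, 8, 16, 24, 32 and 40 h of treatment captured CellTox Green fluorescence in HepG2 cells that had been co-plated with reagent and preincubated 5 h at 37 C/5% CO2.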

[7] = qHTS RealTime-Glo MT Cell Viability Assay in HepG2 cells - 32 hour (AID 1224877); note: nearly all actives have a fitted effect of over 55% in size
Procedure, shortened: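 Viability was tracked continuously by NanoLuc luminescence from prosubstrate reduced by living HepG2 cells, at successive time points over 40 h of compound exposure. Cells with reagent were preincubated 5 h at 37 °C before compound addition.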

[8] = A CellTox Green Cytotoxicity Assay to monitor cytotoxicity in HepG2 cells - 24 hour (AID 1224878); note: nearly all actives have a fitted effect of over 45% in size
Procedure, shortened: as §3

[9] = A CellTox Green Cytotoxicity Assay to monitor cytotoxicity in HepG2 cells - 40 hour (AID 1224879); note: nearly all actives have a fitted effect of over 40% in size
Procedure, shortened: as §3

[10] = qHTS RealTime-Glo MT Cell Viability Assay in HEK293 cells - 0 hour (AID 1224880)
Procedure, shortened: as §2
% is set by controls: 0 for no effect and ±100 for the full control effect.

CCCCCOC(=O)CCCCC
inactive: Potency [1] | Potency [2] | Potency [3] | max response [4] 7.06% | Potency [5] | Potency [6] | Potency [7] | Potency [8] | Potency [9] | Potency [10]

OC1CCCCC1c1ccccc1 (stereo not given)
inactive: Potency [1] | Potency [2] | Potency [3] | max response [4] 3.62% | Potency [5] | Potency [6] | Potency [7] | Potency [8] | Potency [9] | Potency [10]

CCN(CC)CCOCCOC(=O)C1(c2ccccc2)CCCC1
inactive: Potency [1] | Potency [2] | Potency [3] | max response [4] -9.14% | Potency [5] | Potency [6] | Potency [7] | Potency [8] | Potency [9] | Potency [10]

CC(C)(O)C(=O)c1ccccc1
inactive: Potency [1] | Potency [2] | Potency [3] | max response [4] 1.69% | Potency [5] | Potency [6] | Potency [7] | Potency [8] | Potency [9] | Potency [10]

c1cnc(N2CCN(Cc3ccc4c(c3)OCO4)CC2)nc1
inactive: Potency [1] | Potency [2] | Potency [3] | max response [4] -13% | Potency [5] | Potency [6] | Potency [7] | Potency [8] | Potency [9] | Potency [10]

FC(F)OC(Cl)C(F)(F)F (stereo not given)
inactive: Potency [1] | Potency [2] | Potency [3] | max response [4] 5.59% | Potency [5] | Potency [6] | Potency [7] | Potency [8] | Potency [9] | Potency [10]

Nc1cc(=O)[nH]c(N)n1
inactive: Potency [1] | Potency [2] | Potency [3] | max response [4] 0.787% | Potency [5] | Potency [6] | Potency [7] | Potency [8] | Potency [9] | Potency [10]

CCC=O
inactive: Potency [1] | Potency [2] | Potency [3] | max response [4] 5.02% | Potency [5] | Potency [6] | Potency [7] | Potency [8] | Potency [9] | Potency [10]

Cc1cccn2c(=O)c(-c3nnn[nH]3)cnc12
inactive: Potency [1] | activity change, negative = cytotoxicity [2] 2% [at 15.8 µM] | viability change, negative = cytotoxic [3] -11% [at 15.8 µM] | max response [4] 1.37% | activity change [5] 11.9% [at 15.8 µM, hits give high values] | cytotoxicity increase [6] 6.14% [at 15.8 µM] | activity change, negative = cytotoxic [7] 3.38% [at 15.8 µM] | cytotoxicity [8] 3.1% [at 15.8 µM] | cytotoxicity increase [9] 1.54% [at 15.8 µM] | activity change, negative = cytotoxicity [10] 7.45% [at 15.8 µM]

Cc1ccc(C#N)cc1
inactive: Potency [1] | Potency [2] | Potency [3] | max response [4] 6.96% | Potency [5] | Potency [6] | Potency [7] | Potency [8] | Potency [9] | Potency [10]

CC(NC(CCc1ccccc1)C(=O)O)C(=O)N1C(=O)N(C)CC1C(=O)O (stereo not given)
inactive: Potency [1] | Potency [2] | Potency [3] | max response [4] -1.88% | Potency [5] | Potency [6] | Potency [7] | Potency [8] | Potency [9] | Potency [10]

CC(C[N+](C)(C)C)OC(N)=O (stereo not given)
inactive: Potency [1] | Potency [2] | Potency [3] | max response [4] 4.17% | Potency [5] | Potency [6] | Potency [7] | Potency [8] | Potency [9] | Potency [10]

CC(C)CNCC(C)C
inactive: Potency [1] | Potency [2] | Potency [3] | max response [4] 0.947% | Potency [5] | Potency [6] | Potency [7] | Potency [8] | Potency [9] | Potency [10]

CCOc1ccc(C(=O)OCCN(CC)CC)cc1
inactive: Potency [1] | Potency [2] | Potency [3] | max response [4] 4.37% | Potency [5] | Potency [6] | Potency [7] | Potency [8] | Potency [9] | Potency [10]

CN1CCCC1
inactive: Potency [1] | Potency [2] | Potency [3] | max response [4] 1.57% | Potency [5] | Potency [6] | Potency [7] | Potency [8] | Potency [9] | Potency [10]

Cn1c(N)c(N=O)c(=O)n(C)c1=O
inactive: Potency [1] | Potency [2] | Potency [3] | max response [4] 4.01% | Potency [5] | Potency [6] | Potency [7] | Potency [8] | Potency [9] | Potency [10]

CCN1CCC[C@H]1CNC(=O)c1c(O)c(Cl)cc(Cl)c1OC
inactive: Potency [1] | Potency [2] | Potency [3] | max response [4] -0.593% | Potency [5] | Potency [6] | Potency [7] | Potency [8] | Potency [9] | Potency [10]

N[C@@H](C(=O)N[C@@H]1C(=O)N2C(C(=O)O)=C(Cl)CS[C@H]12)c1ccccc1
inactive: cytotoxicity increase [1] 2.56% [at 6.97 µM] | activity change, negative = cytotoxicity [2] 12.8% [at 6.97 µM] | viability change, negative = cytotoxic [3] 3.66% [at 6.97 µM] | max response [4] 6.7% | activity change [5] 0.0795% [at 6.97 µM, hits give high values] | cytotoxicity increase [6] -14% [at 6.97 µM] | activity change, negative = cytotoxic [7] 1.49% [at 6.97 µM] | cytotoxicity [8] -20.4% [at 6.97 µM] | cytotoxicity increase [9] -14.3% [at 6.97 µM] | activity change, negative = cytotoxicity [10] 12.5% [at 6.97 µM]

CC[N+](C)(C)c1cccc(O)c1
inactive: Potency [1] | Potency [2] | Potency [3] | max response [4] -7.12% | Potency [5] | Potency [6] | Potency [7] | Potency [8] | Potency [9] | Potency [10]

COC(=O)CC(C)=O
inactive: Potency [1] | Potency [2] | Potency [3] | max response [4] 11.5% | Potency [5] | Potency [6] | Potency [7] | Potency [8] | Potency [9] | Potency [10]

CC(=O)OC/C=C(\C)CC/C=C(\C)CCC=C(C)C
inactive: Potency [1] | Potency [2] | Potency [3] | max response [4] 12.3% and 2.35% | Potency [5] | Potency [6] | Potency [7] | Potency [8] | Potency [9] | Potency [10]
